According to PubChem BioAssay (EPA / NIEHS):
The source made the active and inactive calls. Rule for the calls: active = hit-call score of the fitted dose curve at least 0.9, where 1 is the maximum; inactive = score below 0.9.

These molecules were tested on Cytochrome P450 7A1 (Homo sapiens) (UniProt P22680) (assay: LTEA_HepaRG_CYP7A1: Life Technologies and Expression Analysis (LTEA) Assay for Cytochrome P450 7A1 (CYP7A1) using HepaRG (AID 2283496)). Details: mRNA level, 48 h; actives raise or lower the signal.
Experimental: LTEA_HepaRG is a cell based, multiplexed-readout assay that uses HepaRG, a human liver cell line, with measurements taken at 48 hours after chemical dosing on a 96-well plate.LTEA_HepaRG_CYP7A1 is one of 102 assay component(s) measured in the LTEA HepaRG cell culture assay. It is a marker of NR mediated metabolism.Data from the assay component LTEA_HepaRG_CYP7A1 was analyzed into 1 endpoint. This assay endpoint, LTEA_HepaRG_CYP7A1, was analyzed with bidirectional fitting relative to DMSO as the negative control and baseline of activity. Using a type of inducible reporter, measures of mRNA induction for gain or loss-of-signal activity can be used to understand regulation of transcription factor activity. To generalize the intended target to other relatable targets, this assay endpoint is annotated to the cyp intended target family, where the subfamily is xenobiotic metabolism.
A total of 1060 chemcials from the ToxCast library were tested in eight-point concentration-response experiments. Cell culture and cytotoxicity assays were conducted at Thermo Fisher Scientific's Custom Services facility (Madison, WI). A single lot of human HepaRG cells (Thermo Fisher Scientific, Frederick, MD) was used for the cell culture experiments. 96-well format collagen type I coated plates of human HepaRG cells were prepared using established methods. Briefly, cryopreserved HepaRG cells were thawed, plated at a density of approximately 100,000 cells/well in HepaRG Thaw, Plate, and General Purpose media (HPRG770, Thermo Fisher Scientific), and incubated for 48 hours. 0.5% DMSO was selected as vehicle control to balance the requisite need of DMSO in HepaRG cultures to maintain differentiation (for example, baseline metabolism, proportions of hepatocytes vs. cholangiocytes), while enabling further hepatic receptor pathway activation (for example, PXR and CAR) in response to chemical exposure. 48 hours after plating, the culture medium was replaced with HepaRG Serum-Free Incudtion Media. Cells were exposed to each test chemical in duplicate and maintained in CO2 incubators for another 48 hours. Chemical plates were thawed to room temperature and 200x concentrations of treatment groups were prepared. 8-point conentration-reponse curves were made with the highest exposure at 100 uM, followed by half-log dilutions, all in 0.5% DMSO. Each test plate contained variouse controls, induction positive controls (1mM phenobarbital), cytotoxicity positive controls ([…] aflatoxin B1), vehicle controls (0.5% DMSO), and total lysis controls (0.5% DMSO). Cell morphology images were taken using an Essen IncuCyte FLR automated microscope, with six 96-well plates imaged in about 24 minutes. Images were captured and exported and JPEG files. Spent culture media was transfered to black-well plates for the LDH assay, and remaining media was sorted at -80 C for later use. Cells were treated with RLT buffer and frozen until shipped for gene expression analysis. Total RNA was isolated from the cell suspension in 75 uL of Buffer RLT (Qiagen, Germantown, MD 20874) by Quintiles/Expression Analysis (Durham, NC) using a custom isolation procedure. Total RNA from each plate well was transferred to a preamplification plate. Fluidigm's 96.96 Dynamic ArrayTM (Fluidigm, Amsterdam, the Netherlands) technology was used for gene expression analyses by quantitative reverse transcription polymerase chain reaction (qRT-PCR, performed by Quintiles/Expression Analysis, Durham, NC)89. Standard TaqManTM Assays (Applied Biosystems/ThermoFisher Scientific, Foster City, CA) were used to assess the expression of 93 genes selected based on their selectivity and sensitivity to important hepatic receptors known to be modulated by environmental chemicals; importance in human hepatocyte functionality; and hepatotoxicity. […]

Question: For CC(C)C1(C)N=C(c2ncccc2C(=O)O)NC1=O (stereo not given), which outcome is on record?
Answer: Its outcome is “inactive”.

Question: COc1ccc(-c2ccccc2)cc1NNC(=O)OC(C)C was tested. Which outcome did it give?
Answer: The outcome was “inactive”.

Question: How did the AC50 turn out when CC1(C)C(C=C(Cl)Cl)C1C(=O)OC(C#N)c1cccc(Oc2ccccc2)c1 (stereo not given) was run?
Answer: The AC50 was 13.9 µM (active).

Question: With CNC(=O)Oc1cccc2ccccc12 as the molecule, how does the outcome read?
Answer: The outcome was “inactive”.

Question: Cc1cc(C)nc(Nc2ccccc2)n1 was tested. Which AC50 did it give?
Answer: The AC50 was 3.4 µM (active).

Question: For CC(C)Nc1nc(Cl)nc(NC(C)C)n1, which AC50 is on record?
Answer: The AC50 was 50 µM (active).

Question: For CC(C)(C)C(=O)C(Oc1ccc(Cl)cc1)n1cncn1 (stereo not given), which outcome is on record?
Answer: The outcome was “inactive”.

Question: With CS(=O)(=O)c1cc(C(F)(F)F)ccc1C(=O)c1cnoc1C1CC1 as the molecule, how does the outcome read?
Answer: The outcome was “inactive”.

Question: For COP(=S)(OC)Oc1ccc([N+](=O)[O-])c(C)c1, which outcome is on record?
Answer: Its outcome is “inactive”.

Question: Which outcome does the source give for COCc1cnc(C2=NC(C)(C(C)C)C(=O)N2)c(C(=O)O)c1 (stereo not given) here?
Answer: The outcome was “inactive”.

Question: CC(C)N1C(=O)c2ccccc2NS1(=O)=O was tested. Which outcome did it give?
Answer: Its outcome is “inactive”.

Question: With Cc1nc(N(C)C)nc(OC(=O)N(C)C)c1C as the molecule, how does the outcome read?
Answer: Its outcome is “inactive”.

Question: How did the outcome turn out when COc1cc(OC)nc(NC(=O)NS(=O)(=O)c2ncccc2OCC(F)(F)F)n1 was run?
Answer: The outcome was “inactive”.

Question: For CCNP(=S)(OC)O/C(C)=C/C(=O)OC(C)C (stereo not given), which outcome is on record?
Answer: Its outcome is “inactive”.

Question: For N#CN=C1SCCN1Cc1ccc(Cl)nc1, which outcome is on record?
Answer: Its outcome is “inactive”.

Question: Which AC50 does the source give for CC(C)NC(=O)N1CC(=O)N(c2cc(Cl)cc(Cl)c2)C1=O here?
Answer: Its AC50 is 13.1 µM (active).

Question: With Cc1ccc(N=CN(C)C=Nc2ccc(C)cc2C)c(C)c1 as the molecule, how does the outcome read?
Answer: Its outcome is “inactive”.

Question: Nc1c(Cl)c(F)nc(OCC(=O)O)c1Cl was tested. Which outcome did it give?
Answer: The outcome was “inactive”.

Question: For CCCCC(C#N)(Cn1cncn1)c1ccc(Cl)cc1 (stereo not given), which outcome is on record?
Answer: The outcome was “inactive”.

Question: With CCOP(=S)(OCC)Oc1nc(Cl)n(C(C)C)n1 as the molecule, how does the AC50 read?
Answer: Its AC50 is 2.01 µM (active).

Question: Which outcome does the source give for COCC(=O)N(c1c(C)cccc1C)C(C)C(=O)OC (stereo not given) here?
Answer: Its outcome is “inactive”.

Question: How did the AC50 turn out when CCCCC(O)(Cn1cncn1)c1ccc(Cl)cc1Cl (stereo not given) was run?
Answer: Its AC50 is 89 µM (active).

Question: Which outcome does the source give for O=C1C2CC=CCC2C(=O)N1SC(Cl)(Cl)Cl (stereo not given) here?
Answer: The outcome was “inactive”.

Question: With CO/N=C(/C1=NOCCO1)c1ccccc1Oc1ncnc(Oc2ccccc2Cl)c1F as the molecule, how does the AC50 read?
Answer: Its AC50 is 24 µM (active).

Question: How did the outcome turn out when Clc1nc(Cl)nc(Nc2ccccc2Cl)n1 was run?
Answer: Its outcome is “inactive”.

Question: With CCOC(=O)C(C)OC(=O)c1cc(Oc2ccc(C(F)(F)F)cc2Cl)ccc1[N+](=O)[O-] (stereo not given) as the molecule, how does the AC50 read?
Answer: The AC50 was 50 µM (active).

Question: Which AC50 does the source give for COC(=O)N(C(=O)N1CO[C@@]2(C(=O)OC)Cc3cc(Cl)ccc3C2=N1)c1ccc(OC(F)(F)F)cc1 here?
Answer: The AC50 was 31.8 µM (active).

Question: Which outcome does the source give for COP(=O)(OC)O/C(C)=C/C(=O)N(C)C here?
Answer: Its outcome is “inactive”.

Question: For CN/C(=N\[N+](=O)[O-])NCc1cnc(Cl)s1, which AC50 is on record?
Answer: Its AC50 is 50 µM (active).

Question: Which AC50 does the source give for CCOP(=O)(OCC)Oc1nc(Cl)c(Cl)cc1Cl here?
Answer: The AC50 was 83.8 µM (active).

Question: For Cc1cnc(C2=NC(C)(C(C)C)C(=O)N2)c(C(=O)O)c1 (stereo not given), which outcome is on record?
Answer: Its outcome is “inactive”.

Question: With O=c1n(Cl)c(=O)n(Cl)c(=O)n1Cl as the molecule, how does the outcome read?
Answer: Its outcome is “inactive”.

Question: How did the outcome turn out when CCN(CC)c1nc(C)cc(OP(=S)(OC)OC)n1 was run?
Answer: The outcome was “inactive”.

Question: How did the outcome turn out when CC1(C)C(C(=O)OC(C#N)c2cccc(Oc3ccccc3)c2)C1(C)C (stereo not given) was run?
Answer: The outcome was “inactive”.

Question: Which outcome does the source give for CCSC(=O)N1CCCCCC1 here?
Answer: Its outcome is “inactive”.

Question: How did the AC50 turn out when O=C(Nc1ccccc1-c1ccc(Cl)cc1)c1cccnc1Cl was run?
Answer: Its AC50 is 17 µM (active).

Question: For CSC(=O)c1c(C(F)F)nc(C(F)(F)F)c(C(=O)SC)c1CC(C)C, which outcome is on record?
Answer: The outcome was “inactive”.

Question: Which AC50 does the source give for CC1(C)CCC(=Cc2ccc(Cl)cc2)C1(O)Cn1cncn1 (stereo not given) here?
Answer: The AC50 was 4.96 µM (active).

Question: Which AC50 does the source give for Cc1c(COC(=O)[C@@H]2[C@H](/C=C(\Cl)C(F)(F)F)C2(C)C)cccc1-c1ccccc1 here?
Answer: The AC50 was 14.8 µM (active).

Question: Which outcome does the source give for CNC(=O)N(C)c1nnc(C(C)(C)C)s1 here?
Answer: Its outcome is “inactive”.
